BAZ2B inh: qHTS Assay for Inhibitors of BAZ2B; AlphaScreen BAZ2B-H3K14Ac peptide displacement; Potency, µM (titrated, usually from 114 µM), without a hit: at the top dose activity change, negative = inhibition, most hits filed as inhibitors; hit rate 4.4% among 360,000; Bromodomain adjacent to zinc finger domain protein 2B (Homo sapiens), Q9UIF8; also: % is scaled to controls: 0 for no effect and ±100 for the full control effect; nearly all actives have a fitted effect of over 60% in size
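Protein-peptide AlphaScreen: BAZ2B 50 nM, b-H3K14Ac 50 nM, 1x PBS pH 7.4 + 0.01% Tween-20. Preincubation 30 min RT; cpd 30 min RT (top 110 uM); beads 20 min RT, light-protected.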
Sfp PPTase inh: qHTS Assay for Inhibitors of Bacillus subtilis Sfp phosphopantetheinyl transferase (PPTase) | 4'-phosphopantetheinyl transferase ffp (Bacillus subtilis), Q9F4F7 | Biochemical Sfp PPTase activity, qHTS | Potency, µM, inactives show largest response in the series, negative = inhibition, actives largely listed as inhibitors | hit rate 3.5% among 310,000;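 also: the enzyme is Sfp with the accession as filed and its product quenches rhodamine fluorescence; 0% = enzyme reaction without inhibitor and -100% = no enzyme wells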
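Compounds were incubated with enzyme (final 15 nM) for 15 min at room temperature before substrate addition started the reaction. Fluorescence at 525 nm excitation, 598 nm emission was recorded immediately and after 30 minutes.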
L3MBTL1 inh: qHTS Assay for the Inhibitors of L3MBTL1; Lethal(3)malignant brain tumor-like protein 1 (Homo sapiens), Q9Y468; hit rate 0.66% among 230,000; AID 485360, 2010; AlphaScreen L3MBTL1–H3K9me1 peptide binding; Potency, µM (series often up to 57.1 µM), without a hit: top-dose activity, negative = inhibition, usual class: inhibitors; also: % is scaled to controls: 0 for no effect and ±100 for the full control effect; nearly all actives have a fitted effect of over 60% in size
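AlphaScreen assay: L3MBTL1 (50 nM final) was preincubated 30 min at room temperature with biotinylated H3(1-15)K9me1 peptide (75 nM final), then 30 min with library compounds; streptavidin donor and nickel chelate acceptor beads (10 ug/mL final) added, 30 min dark.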
HP1b chromo inh: HTS for Inhibitors of HP1-beta Chromodomain Interactions with Methylated Histone Tails; hit rate 0.56% among 390,000; Potency, µM (highest dose often 114 µM), inactives show at the highest dose activity change, negative = inhibition, actives largely listed as inhibitors; AID 540317, 2011; AlphaScreen HP1-beta / biotin-H3K9me3 peptide binding; also: nearly all actives have a fitted effect of over 70% in size
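HP1-beta protein (50 nM final) preincubated 30 min at room temperature with biotinylated H3(1-18)K9me3 peptide (50 nM) in PBS pH 7.4, 0.01% Tween-20, then compound added for 30 min. AlphaScreen streptavidin donor/nickel chelate acceptor beads (10 ug/mL final), 30 min dark, luminescence read.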
G9a inh: qHTS Assay for Inhibitors of Histone Lysine Methyltransferase G9a | hit rate 8.8% among 350,000 | Potency, µM (doses to about 102 µM), for the others: at the top dose activity, negative = inhibition, usual class: inhibitors | Histone-lysine N-methyltransferase EHMT2 (Homo sapiens), Q96KQ7 | AID 504332, 2011 | G9a H3K9 monomethylation, AlphaScreen, 2 h; also: % is scaled to controls: 0 for no effect and ±100 for the full control effect; nearly all actives have a fitted effect of over 75% in size
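Using a bead-based AlphaScreen, monomethylated H3K9 product from 2 h room-temperature reactions (G9a 20 nM, peptide 500 nM, SAM 20 uM) was detected with 0.5 ug/mL rabbit anti-H3K9me1 antibody.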
JMJD2A Tudor inh: qHTS Assay for Inhibitors of JMJD2A-Tudor Domain | AlphaScreen JMJD2A-Tudor / H3K4me3 peptide binding | Lysine-specific demethylase 4A (Homo sapiens), O75164 | AID 504339, 2011 | Potency, µM (doses to about 114 µM), for inactives: at the highest dose activity change, negative = inhibition, usual class: inhibitors | hit rate 4.4% among 390,000; also: % is scaled to controls: 0 for no effect and ±100 for the full control effect; nearly all actives have a fitted effect of over 50% in size
* = called active by the depositor; [ ] = dose if it differs, or a comment. Compounds with a hit are over-represented: about 12% of the library has one in this group of screens. Calls follow the shape of the dose curve; as a rule, active = well fitted curve in the direction sought with a large enough effect; inconclusive = small, poorly fitted or top-dose-only effect, or another doubt; inactive = no such curve, though single readings can be large; an effect the other way counts as inactive or inconclusive. Potency is read from the fitted curve at half-maximal effect.

`COC(=O)c1c(Oc2ccc(C(C)=O)cc2)nnc(-c2ccccc2)c1-c1ccccc1` gave BAZ2B inh -27%, HP1b chromo inh 29%, G9a inh -32%[59 µM] and JMJD2A Tudor inh -33%.
Screening CN(Cc1cccs1)c1ncnc2ccc(-c3ccc4cn(C)nc4c3)cc12 returned JMJD2A Tudor inh -25%.
Screening Cc1ccc(S(=O)(=O)NN2C(=O)/C(=C/c3cccs3)SC2=S)cc1 returned BAZ2B inh inconclusive, Sfp PPTase inh 79µM*, HP1b chromo inh -14%, G9a inh 20µM* and JMJD2A Tudor inh inconclusive.
Screening CCCN1CNc2c(c(=O)[nH]c(=S)n2CCc2ccccc2OC)C1 returned HP1b chromo inh 27% and JMJD2A Tudor inh -16%.
Screening NC(=O)C1CCN(C(=O)/C=C/c2ccco2)CC1 returned BAZ2B inh 8%, Sfp PPTase inh inconclusive, L3MBTL1 inh -5%, HP1b chromo inh 6%, G9a inh 8.9µM* and JMJD2A Tudor inh -16%.
Cc1ccc(CNC(=O)c2ccc(Cn3c(SCc4ccc(F)cc4)nc4cccnc43)cc2)o1 was read as BAZ2B inh -16%, HP1b chromo inh 25%, G9a inh inconclusive and JMJD2A Tudor inh -16%.
Screening Cn1cncc1C#Cc1ccc2cc(CCCO)oc(=O)c2c1 returned BAZ2B inh -1%, L3MBTL1 inh -9%, HP1b chromo inh 26%, G9a inh 9%[0.501 µM] and JMJD2A Tudor inh -26%.
COc1ccc(NC(=O)CCCc2nnc3n(C(C)C)c(=O)c4sccc4n23)cc1Cl was read as BAZ2B inh 6%, HP1b chromo inh 73%, G9a inh 19%[59 µM] and JMJD2A Tudor inh 4%.
`COc1ccc(N2CCN(C(=O)c3cc(C4CC4)nn3-c3ccccc3)CC2)cc1` gave BAZ2B inh 45µM*, L3MBTL1 inh -23%, HP1b chromo inh inconclusive, G9a inh inconclusive and JMJD2A Tudor inh 50µM*.
`CCn1cc(C(=O)NCC(C)C)c(=O)c2cc(F)c(N3CCN(C(=O)c4ccco4)CC3)cc21` gave BAZ2B inh -4%, Sfp PPTase inh 6%, HP1b chromo inh -18%, G9a inh 8% and JMJD2A Tudor inh -16%.
For Cc1cccc(Nc2nc(N)c([N+](=O)[O-])c(N3CCC(C)CC3)n2)c1 the results were BAZ2B inh inconclusive, Sfp PPTase inh 1%, L3MBTL1 inh -8%, HP1b chromo inh inconclusive, G9a inh 50µM* and JMJD2A Tudor inh 32µM*.
`CNCC[C@H](Oc1ccccc1OC)c1ccccc1` gave Sfp PPTase inh 8% and G9a inh 8%[21.5 µM].
`Cc1ccc2c(c1)C(c1ccccc1)C(=O)O2` (centres undefined) gave BAZ2B inh -16%, Sfp PPTase inh 50µM*, HP1b chromo inh -10%, G9a inh -47% and JMJD2A Tudor inh inconclusive.
Screening O=C(O)C1CCN(Cc2oc(CO)cc(=O)c2O)C1 (centres undefined) returned HP1b chromo inh 20% and JMJD2A Tudor inh inconclusive.
Screening Cc1ccc(-n2c(C)cc(-c3csc(N)n3)c2C)cc1 returned BAZ2B inh 56µM*, Sfp PPTase inh inconclusive, L3MBTL1 inh -7%, HP1b chromo inh inconclusive, G9a inh 5µM* and JMJD2A Tudor inh 40µM*.
